# Reference: PubChem BioAssay
# Calls of active or inactive are those of the source.
# What was measured:
# [1] = E. coli DRC41 culture turbidity changes, primary screen, E. coli filamentation inducer project, strain DRC41, OD650, 48 h (AID 1152);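 further: E. coli MC1000 strain DRC41 lacking acrAB efflux pump and sulA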; settings: E. coli DRC41 (acrAB sulA), higher = more signal, called active from +8 up or from −8 down
# [2] = small-molecule binders of probe aLefty1, primary screen, biochemical, small-molecule microarray, 635/667 nm fluorescence (AID 1153); settings: higher = more signal;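 further: score merges spot fluorescence with signal-to-noise ratio from the scanned slide images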
# [3] = PSAC antagonists in infected red cells, primary screen, cell-based, P. falciparum Indochina, OD700, 1 h (AID 1154); settings: P. falciparum Indochina infected RBC osmotic lysis, higher = more signal, called active from +8 up or from −8 down
# [4] = PSAC antagonists in infected red cells, primary screen, cell-based, P. falciparum Indochina, OD700, 2 h (AID 1155);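 further: lysis reports solute entry through the parasite surface anion channel PSAC; channel blockers reduce lysis of infected cells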; settings: P. falciparum Indochina infected erythrocytes, osmotic lysis OD700; higher = more signal, called active from +8 up or from −8 down
# [5] = osmotic lysis modulators in infected erythrocytes, primary screen, PSAC antagonist project, cell-based, P. falciparum Indochina, OD700, 3 h (AID 1156); settings: higher = more signal, called active from +8 up or from −8 down
# [6] = PSAC antagonists in infected red cells, primary screen, cell-based, P. falciparum Indochina, OD700, 18 h (AID 1157); settings: P. falciparum Indochina infected erythrocytes, osmotic lysis OD700, 18 h; higher = more signal, called active from +8 up or from −8 down
# [7] = modulators of S6 phosphorylation in cells, primary screen, cell-based, A549, cytoblot, luminescence, serum-stimulated (AID 1158); settings: A549 phospho-S6 cytoblot, 5 h, higher = more signal;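 further: serum-stimulated A549 lung adenocarcinoma cells; signal is phosphorylated S6 detected by cytoblot immunostaining with HRP secondary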
# [8] = target: NADPH oxidase 2 (Homo sapiens) (UniProt P04839); test: NOX2-dependent H2O2 signal modulators, primary screen, NOX inhibitor project, cell-based, HEK293-NOX2, PMA-stimulated, Amplex Red fluorescence (AID 1159); settings: 45 min, higher = more signal, called active from +8 up or from −8 down; further: test concentration not given here
# Chain of NADPH oxidase 2 (Homo sapiens) (P04839 whole entry, looked up): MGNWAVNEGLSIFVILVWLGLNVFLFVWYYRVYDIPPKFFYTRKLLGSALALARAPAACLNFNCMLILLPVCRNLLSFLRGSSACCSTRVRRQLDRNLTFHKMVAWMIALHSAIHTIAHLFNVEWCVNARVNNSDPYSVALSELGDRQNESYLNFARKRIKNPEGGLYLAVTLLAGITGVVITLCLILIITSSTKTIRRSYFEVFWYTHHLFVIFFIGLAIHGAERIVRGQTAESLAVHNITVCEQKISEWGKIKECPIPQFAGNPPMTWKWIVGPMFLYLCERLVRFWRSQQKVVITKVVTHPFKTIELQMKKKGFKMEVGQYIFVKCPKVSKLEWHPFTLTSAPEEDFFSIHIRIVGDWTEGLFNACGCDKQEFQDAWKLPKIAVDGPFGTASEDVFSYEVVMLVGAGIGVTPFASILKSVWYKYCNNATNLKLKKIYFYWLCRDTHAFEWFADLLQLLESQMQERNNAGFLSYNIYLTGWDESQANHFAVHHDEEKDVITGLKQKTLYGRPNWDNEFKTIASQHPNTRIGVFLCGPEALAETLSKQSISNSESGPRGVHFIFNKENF
# [9] = target: NADPH oxidase 4 (Homo sapiens) (UniProt Q9NPH5); test: NOX4-dependent H2O2 signal modulators, primary screen, NOX inhibitor project, cell-based, HEK293-NOX4, tetracycline-induced, Amplex Red fluorescence (AID 1160); settings: 45 min, higher = more signal, called active from +8 up or from −8 down
# Chain of NADPH oxidase 4 (Homo sapiens) (Q9NPH5 whole entry, looked up): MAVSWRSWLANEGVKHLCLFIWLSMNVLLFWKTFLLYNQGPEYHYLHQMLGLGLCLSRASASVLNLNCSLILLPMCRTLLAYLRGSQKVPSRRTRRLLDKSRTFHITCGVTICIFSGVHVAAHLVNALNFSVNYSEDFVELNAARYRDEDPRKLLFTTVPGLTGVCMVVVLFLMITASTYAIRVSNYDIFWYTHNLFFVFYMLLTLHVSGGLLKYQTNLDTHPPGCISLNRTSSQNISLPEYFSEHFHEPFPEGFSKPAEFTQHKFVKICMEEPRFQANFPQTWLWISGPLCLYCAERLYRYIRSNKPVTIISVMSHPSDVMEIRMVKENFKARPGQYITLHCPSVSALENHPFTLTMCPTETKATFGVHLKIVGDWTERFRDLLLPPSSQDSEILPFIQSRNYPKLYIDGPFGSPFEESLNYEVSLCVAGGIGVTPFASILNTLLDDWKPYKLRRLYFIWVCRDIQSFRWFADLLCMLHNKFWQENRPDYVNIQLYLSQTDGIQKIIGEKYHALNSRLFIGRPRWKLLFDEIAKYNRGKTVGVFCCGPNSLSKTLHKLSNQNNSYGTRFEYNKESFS
# [10] = target: NADPH oxidase 5 (Homo sapiens) (UniProt Q96PH1); test: NOX5-dependent H2O2 signal modulators, primary screen, NOX inhibitor project, cell-based, HEK293-NOX5, Amplex Red fluorescence (AID 1161); settings: HEK293-NOX5, ionomycin, 45 min, higher = more signal
# Chain of NADPH oxidase 5 (Homo sapiens) (Q96PH1 whole entry, looked up): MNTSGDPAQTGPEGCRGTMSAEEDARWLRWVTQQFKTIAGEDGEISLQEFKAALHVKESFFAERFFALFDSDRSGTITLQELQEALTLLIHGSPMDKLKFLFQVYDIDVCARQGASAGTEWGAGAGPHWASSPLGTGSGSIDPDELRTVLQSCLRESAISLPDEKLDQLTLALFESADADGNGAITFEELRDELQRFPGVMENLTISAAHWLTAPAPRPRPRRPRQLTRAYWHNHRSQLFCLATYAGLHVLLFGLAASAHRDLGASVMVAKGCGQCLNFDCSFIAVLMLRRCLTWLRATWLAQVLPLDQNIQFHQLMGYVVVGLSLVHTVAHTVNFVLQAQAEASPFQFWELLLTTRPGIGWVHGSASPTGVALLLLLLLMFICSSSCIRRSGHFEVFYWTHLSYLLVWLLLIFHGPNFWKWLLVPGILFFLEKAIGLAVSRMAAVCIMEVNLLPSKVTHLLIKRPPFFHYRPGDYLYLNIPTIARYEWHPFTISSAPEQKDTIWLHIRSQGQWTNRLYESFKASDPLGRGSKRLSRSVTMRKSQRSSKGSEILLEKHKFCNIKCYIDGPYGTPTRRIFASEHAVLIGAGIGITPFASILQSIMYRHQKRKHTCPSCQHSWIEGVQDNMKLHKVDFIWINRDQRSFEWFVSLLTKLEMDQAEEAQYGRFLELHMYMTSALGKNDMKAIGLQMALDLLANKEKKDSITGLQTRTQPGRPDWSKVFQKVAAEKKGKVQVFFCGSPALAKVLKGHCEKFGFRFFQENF
# [11] = A549 cell viability effects, profiling panel, calcein-AM fluorescence, 48 h, basal (AID 1162); settings: higher = more signal; further: test concentration not given here
# [12] = adipocyte viability effects, profiling panel, cell-based, 3T3-L1 adipocytes, calcein-AM fluorescence, 48 h, basal (AID 1163); settings: 3T3-L1 adipocytes viability, higher = more signal; further: test concentration not given here
# [13] = HepG2 cell viability effects, profiling panel, calcein-AM fluorescence, 48 h, basal (AID 1164); settings: higher = more signal; further: test concentration not given here
# [14] = MM1S cell viability effects, profiling panel, calcein-AM fluorescence, 48 h, basal (AID 1165); settings: higher = more signal;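 further: viability of MM1S multiple myeloma cells under basal unstimulated conditions; test concentration not given here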
# [15] = basal RPMI8226 viability, no added stimulus, profiling panel, cell-based, calcein-AM fluorescence, 48 h, PK04 Diversity Set (AID 1166); settings: RPMI8226 myeloma viability, higher = more signal;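 further: cells grown under basal conditions without added stimulus; test concentration not given here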
# [16] = basal HepG2 mitochondrial membrane potential changes, profiling panel, cell-based, JC-1 fluorescence, 24 h, 100 nL compound (AID 1167); settings: higher = more signal; further: test concentration not given here
# [17] = basal 3T3-L1 adipocyte mitochondrial potential changes, profiling panel, cell-based, JC-1 fluorescence, 3T3-L1 adipocytes, 24 h, 100 nL compound (AID 1168); settings: JC-1 mitochondrial fluorescence, higher = more signal, called active from +8 up or from −8 down; further: test concentration not given here
# [18] = basal RPMI8226 mitochondrial membrane potential changes, profiling panel, cell-based, JC-1 fluorescence, 24 h, 100 nL compound (AID 1169); settings: RPMI8226 myeloma, JC-1 mitochondrial potential fluorescence, higher = more signal; further: test concentration not given here
# [19] = basal MM1S mitochondrial membrane potential changes, profiling panel, cell-based, JC-1 fluorescence, 24 h, 100 nL compound (AID 1170); settings: higher = more signal; further: test concentration not given here
# [20] = A549 lung cancer cell viability effects, profiling panel, resazurin fluorescence, 24 h, PK04 Diversity Set (AID 1171); settings: higher = more signal, called active from +8 up or from −8 down; further: test concentration not given here
Compound,z-score [1],composite z-score [2],z-score [3],z-score [4],z-score [5],z-score [6],z-score [7],z-score [8],z-score [9],z-score [10],z-score [11],z-score [12],z-score [13],z-score [14],z-score [15],z-score [16],z-score [17],z-score [18],z-score [19],z-score [20]
COC(=O)[C@@]1(Cc2ccccc2)[C@H]2c3cc(C(=O)N4CCCC4)[nH]c3C[C@H]2CN1C(=O)c1ccccc1,-0.875 (inactive),0.269,4.64 (inactive),0.805 (inactive),0.102 (inactive),0.717 (inactive),0.177,0.0123 (inactive),-0.696 (inactive),-0.713,-1.12,0.904,-0.585,0.277,-1.17,0.288,-1.17 (inactive),-0.786,-0.28,0.412 (inactive)
CN1C(=O)C2C=CC(C(O)Cc3ccccc3)N(N(c3ccccc3)c3ccccc3)C2C1=O (stereo not given),-1.29 (inactive),0.137,1.15 (inactive),1.09 (inactive),0.449 (inactive),0.679 (inactive),-1.07,-0.0622 (inactive),-0.198 (inactive),0.158,1.02,-1.5,1.35,-0.64,0.0338,1.37,-0.833 (inactive),0.257,-0.871,-0.69 (inactive)
CCOc1cc(C(O)C2C=CC3C(=O)N(C)C(=O)C3N2N2CCCCC2)ccc1O (stereo not given),-0.794 (inactive),0.267,1.5 (inactive),1.66 (inactive),0.0675 (inactive),1.12 (inactive),-0.599,-1.96 (inactive),-3.83 (inactive),-3.11,0.256,-0.413,-0.07,-0.224,0.294,-0.788,-0.0873 (inactive),-0.109,0.0215,-0.296 (inactive)
O=C1c2ccccc2[C@@]2(Cc3ccccc3N(C3CC3)C2=O)[C@H](c2ccc(CO)cc2)N1C1CCCCC1,-0.301 (inactive),-0.0066,0.667 (inactive),-0.0557 (inactive),0.181 (inactive),0.181 (inactive),-0.0814,0.112 (inactive),-1.7 (inactive),-1.45,-0.506,-0.621,-0.578,-0.258,-2.4,-0.266,-0.971 (inactive),0.818,0.144,-0.179 (inactive)
O=C1NC(=O)C2C1C=CC(C(O)c1ccc3c(c1)OCO3)N2Nc1ccccn1 (stereo not given),-0.0438 (inactive),-0.112,-0.113 (inactive),-0.665 (inactive),-0.752 (inactive),-0.839 (inactive),0.883,-1.27 (inactive),-3 (inactive),-1.73,0.732,-1.11,0.641,0.0178,-0.12,-0.465,-0.0272 (inactive),0.115,-0.263,-1.67 (inactive)
CC(=O)NCCCC[C@@H]1NC(=O)[C@@H]2C[C@H](C(=O)O)[C@H](c3ccc(O)cc3)N2C1=O,0.139 (inactive),0.202,1.15 (inactive),0.508 (inactive),1.08 (inactive),0.275 (inactive),-0.544,1.03 (inactive),-1.04 (inactive),0.422,0.0665,0.384,-0.552,0.421,-0.105,-1.14,-0.352 (inactive),0.667,0.237,-0.179 (inactive)
CCOC(=O)[C@@H]1[C@@H]2C(=O)N(CC)C(=O)[C@@H]2C[C@@H]1Sc1ccccc1,-0.785 (inactive),-0.247,1.44 (inactive),1.16 (inactive),-0.245 (inactive),0.905 (inactive),-0.502,-2.32 (inactive),-4.05 (inactive),-0.796,-0.992,-1.04,-0.971,-0.223,-0.0967,-0.644,0.186 (inactive),-0.28,-1.29,1.06 (inactive)
CCCCN1CC=CC23O[C@@H]4C=CCOC(=O)[C@@H]4[C@H]2C(=O)N(C(C)CO)[C@@H]3C1=O (stereo not given in full),-0.65 (inactive),-0.045,0.596 (inactive),-0.404 (inactive),0.436 (inactive),0.111 (inactive),-0.163,0.953 (inactive),0.56 (inactive),1.51,-0.406,0.434,-0.208,0.638,0.0934,-1.02,-1.98 (inactive),-0.768,-0.0859,-0.384 (inactive)
CCCC[C@@H]1C[C@H]1[C@@H](NC(=O)c1cccnc1)c1ccc(-c2ccccc2)cc1,-2.22 (inactive),-0.105,3.12 (inactive),0.818 (inactive),0.219 (inactive),0.445 (inactive),-0.0675,-1.01 (inactive),-1.52 (inactive),0.353,-1.42,-0.438,-0.886,-1.14,-2.21,-0.608,-1.18 (inactive),-0.642,-1.13,3.07 (inactive)
